Test results taken from the supplement of paper PMC10981050.
Where “and” joins values, the source holds several entries; their conditions need not be identical. Equal values may be shown once. Where a name gives a salt, the structure may show the parent alone.

Assays:
Experiment in all cases: cell viability relative to vehicle control; higher = less cytotoxic
Conditions in all cases: 10 µM
K562 = tested on: K562
Summary of the method: (§1)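 Each screen used CRISPR-edited mutant and wild-type clones from four leukaemia lines. Compounds were acoustically dispensed at a single 10 µM dose, and CellTiter-Glo luminescence was read after 48 h with the supernatant first removed. Viability was analysed in Genedata Screener and given as percent of the on-plate vehicle control.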

MARIMO = tested on: MARIMO
Summary of the method: as §1

MOLM14 = tested on: MOLM14
Summary of the method: as §1

OCI-AML2 = tested on: OCI-AML2
Summary of the method: as §1

## C=CC(=O)Nc1cccc(Nc2nc(Nc3ccc(NC4CN(CCF)C4)cc3OC)ncc2C(F)(F)F)c1
K562; SRSF2 genotype: SRSF2 P95H/wt
  cell viability: 55.2% and 53.1%
K562; SRSF2 genotype: SRSF2 wt/wt
  cell viability: 64.8%
MARIMO; SRSF2 genotype: SRSF2 P95H/wt
  cell viability: 22.3%
MARIMO; SRSF2 genotype: SRSF2 wt/wt
  cell viability: 19.6%
MOLM14; SRSF2 genotype: SRSF2 P95H/wt
  cell viability: 4.64%
MOLM14; SRSF2 genotype: SRSF2 wt/wt
  cell viability: 10.4%
OCI-AML2; SRSF2 genotype: P95H/wt
  cell viability: 12.3%
OCI-AML2; SRSF2 genotype: wt/wt
  cell viability: 17.9%

## CC(C)NCC(O)COc1ccc(CCOCC2CC2)cc1 (stereo not given) [Betaxolol hydrochloride (Betoptic)]
K562; SRSF2 genotype: SRSF2 P95H/wt
  cell viability: 97.5% and 96.6%
K562; SRSF2 genotype: SRSF2 wt/wt
  cell viability: 94.3%
MARIMO; SRSF2 genotype: SRSF2 P95H/wt
  cell viability: 103%
MARIMO; SRSF2 genotype: SRSF2 wt/wt
  cell viability: 107%
MOLM14; SRSF2 genotype: SRSF2 P95H/wt
  cell viability: 99.5%
MOLM14; SRSF2 genotype: SRSF2 wt/wt
  cell viability: 99.7%
OCI-AML2; SRSF2 genotype: P95H/wt
  cell viability: 91.2%
OCI-AML2; SRSF2 genotype: wt/wt
  cell viability: 99.6%

## Nc1ncnc2c1ncn2C1CC(O)C(CO)O1 (stereo not given) [2'-Deoxyadenosine monohydrate]
K562; SRSF2 genotype: SRSF2 P95H/wt
  cell viability: 113% and 106%
K562; SRSF2 genotype: SRSF2 wt/wt
  cell viability: 105%
MARIMO; SRSF2 genotype: SRSF2 P95H/wt
  cell viability: 96.4%
MARIMO; SRSF2 genotype: SRSF2 wt/wt
  cell viability: 94.5%
MOLM14; SRSF2 genotype: SRSF2 P95H/wt
  cell viability: 102%
MOLM14; SRSF2 genotype: SRSF2 wt/wt
  cell viability: 99.6%
OCI-AML2; SRSF2 genotype: P95H/wt
  cell viability: 95.5%
OCI-AML2; SRSF2 genotype: wt/wt
  cell viability: 96.5%

## COc1cc(N2CCC(N(C)C)CC2)ccc1Nc1ncc(Cl)c(Nc2ccccc2P(C)(C)=O)n1
K562; SRSF2 genotype: SRSF2 P95H/wt
  cell viability: 41.2% and 62.9%
K562; SRSF2 genotype: SRSF2 wt/wt
  cell viability: 34.2%
MARIMO; SRSF2 genotype: SRSF2 P95H/wt
  cell viability: 34%
MARIMO; SRSF2 genotype: SRSF2 wt/wt
  cell viability: 27.2%
MOLM14; SRSF2 genotype: SRSF2 P95H/wt
  cell viability: 1.15%
MOLM14; SRSF2 genotype: SRSF2 wt/wt
  cell viability: 3.56%
OCI-AML2; SRSF2 genotype: P95H/wt
  cell viability: 4.59%
OCI-AML2; SRSF2 genotype: wt/wt
  cell viability: 12.3%

## C#CC1(O)CC[C@H]2[C@@H]3CCC4=CC(=O)CC[C@@H]4[C@H]3CC[C@@]21CC (stereo not given in full) [Norgestrel]
K562; SRSF2 genotype: SRSF2 P95H/wt
  cell viability: 100%
K562; SRSF2 genotype: SRSF2 wt/wt
  cell viability: 97.1%
MARIMO; SRSF2 genotype: SRSF2 P95H/wt
  cell viability: 95.6%
MARIMO; SRSF2 genotype: SRSF2 wt/wt
  cell viability: 103%
MOLM14; SRSF2 genotype: SRSF2 P95H/wt
  cell viability: 98.2%
MOLM14; SRSF2 genotype: SRSF2 wt/wt
  cell viability: 108%
OCI-AML2; SRSF2 genotype: P95H/wt
  cell viability: 122%
OCI-AML2; SRSF2 genotype: wt/wt
  cell viability: 114%

## CC(C)CCN1c2nc(Nc3cc(F)c(O)c(F)c3)ncc2N(C)C(=O)C1C (stereo not given)
K562; SRSF2 genotype: SRSF2 P95H/wt
  cell viability: 49.8% and 63.1%
K562; SRSF2 genotype: SRSF2 wt/wt
  cell viability: 64.1%
MARIMO; SRSF2 genotype: SRSF2 P95H/wt
  cell viability: 33.9%
MARIMO; SRSF2 genotype: SRSF2 wt/wt
  cell viability: 35.3%
MOLM14; SRSF2 genotype: SRSF2 P95H/wt
  cell viability: 11.4%
MOLM14; SRSF2 genotype: SRSF2 wt/wt
  cell viability: 4.4%
OCI-AML2; SRSF2 genotype: P95H/wt
  cell viability: 16.2%
OCI-AML2; SRSF2 genotype: wt/wt
  cell viability: 20.7%

## O=C1/C(=C/c2cccs2)CC/C1=C\c1cccs1
K562; SRSF2 genotype: SRSF2 P95H/wt
  cell viability: 99.2% and 106%
K562; SRSF2 genotype: SRSF2 wt/wt
  cell viability: 110%
MARIMO; SRSF2 genotype: SRSF2 P95H/wt
  cell viability: 96.2%
MARIMO; SRSF2 genotype: SRSF2 wt/wt
  cell viability: 104%
MOLM14; SRSF2 genotype: SRSF2 P95H/wt
  cell viability: 105%
MOLM14; SRSF2 genotype: SRSF2 wt/wt
  cell viability: 99.2%
OCI-AML2; SRSF2 genotype: P95H/wt
  cell viability: 109%
OCI-AML2; SRSF2 genotype: wt/wt
  cell viability: 86%

## CN(c1ccccc1CNc1nc(Nc2ccc3c(c2)CC(=O)N3)ncc1C(F)(F)F)S(C)(=O)=O
K562; SRSF2 genotype: SRSF2 P95H/wt
  cell viability: 17% and 28.3%
K562; SRSF2 genotype: SRSF2 wt/wt
  cell viability: 16.4%
MARIMO; SRSF2 genotype: SRSF2 P95H/wt
  cell viability: 8.93%
MARIMO; SRSF2 genotype: SRSF2 wt/wt
  cell viability: 3.27%
MOLM14; SRSF2 genotype: SRSF2 P95H/wt
  cell viability: 0.69%
MOLM14; SRSF2 genotype: SRSF2 wt/wt
  cell viability: 0.39%
OCI-AML2; SRSF2 genotype: P95H/wt
  cell viability: 1.33%
OCI-AML2; SRSF2 genotype: wt/wt
  cell viability: 13.7%

## N=C(N)NC(=N)N1CCOCC1 [Moroxydine HCl]
K562; SRSF2 genotype: SRSF2 P95H/wt
  cell viability: 99.7% and 100%
K562; SRSF2 genotype: SRSF2 wt/wt
  cell viability: 91.8%
MARIMO; SRSF2 genotype: SRSF2 P95H/wt
  cell viability: 97.6%
MARIMO; SRSF2 genotype: SRSF2 wt/wt
  cell viability: 101%
MOLM14; SRSF2 genotype: SRSF2 P95H/wt
  cell viability: 95.8%
MOLM14; SRSF2 genotype: SRSF2 wt/wt
  cell viability: 99.5%
OCI-AML2; SRSF2 genotype: P95H/wt
  cell viability: 98.1%
OCI-AML2; SRSF2 genotype: wt/wt
  cell viability: 93.8%

## O=C(CCc1ccc(O)cc1)c1c(O)cc(O)cc1O[C@@H]1O[C@H](CO)[C@@H](O)[C@H](O)[C@H]1O [Phlorizin (Phloridzin)]
K562; SRSF2 genotype: SRSF2 P95H/wt
  cell viability: 104% and 94.2%
K562; SRSF2 genotype: SRSF2 wt/wt
  cell viability: 92.3%
MARIMO; SRSF2 genotype: SRSF2 P95H/wt
  cell viability: 93%
MARIMO; SRSF2 genotype: SRSF2 wt/wt
  cell viability: 102%
MOLM14; SRSF2 genotype: SRSF2 P95H/wt
  cell viability: 92.2%
MOLM14; SRSF2 genotype: SRSF2 wt/wt
  cell viability: 94.8%
OCI-AML2; SRSF2 genotype: P95H/wt
  cell viability: 90.1%
OCI-AML2; SRSF2 genotype: wt/wt
  cell viability: 91.7%
